Compounds with a hit are over-represented: about 3% of the library has one in this group of screens.
KKLEB cytotox = counter-screen for CF NF-kB inhibitors: cytotoxicity; KKLEB CF airway cells viability, ATPlite luminescence, overnight; stronger effect = lower value; cells stimulated with P. aeruginosa culture filtrate; 0.36% of 360,000 active; activity change (cytotoxicity), % at 5 µM; AID 602141;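 active = corrected activity change at or below -50% at 5 µM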
HIF-2a inh = inhibitors of HIF-2a | inhibition, % at 18.8 µM | AID 624352 | 0.72% of 360,000 active | 786-0 RCC cells HIF-2a reporter, luciferase luminescence, overnight;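 active = inhibition of the luminescence signal of 40% or more relative to plate controls, in a single-dose primary screen at 18.75 µM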
LMP1 NFkB inh = reduces LMP1-driven NF-kappaB luciferase signal | LMP1-induced NF-kappaB luciferase reporter cells, luminescence | inhibition, % at 12.5 µM | 0.69% of 350,000 active; in the data active = inhibition above about 41%
Peg3 prom inh = inhibitors of Peg3 promoter. HeLa PEG-Prom luciferase reporter, luminescence, overnight. inhibition, % at 20 µM. 1.7% of 360,000 active;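 active = inhibition of at least 50% at 20 µM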
CF NFkB inh = inhibitors of cystic fibrosis induced NF-kB. KKLEB NF-kB-GFP reporter, PAF-induced, GFP fluorescence overnight. inhibition, % at 5 µM. 0.86% of 360,000 active;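 active = at least 50% inhibition at 5 µM, scaled per plate between neutral and stimulator controls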;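 also: PAF is a Pseudomonas aeruginosa culture filtrate used as stimulus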
TRPM1 prom inh = inhibitors of MITF-driven TRPM1 promoter in melanoma cells | SK-MEL-5 TRPM1 promoter luciferase, 24 h | inhibition, % at 12.5 µM | 0.83% of 330,000 active | AID 488899;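 active = mean inhibition across replicates of 60% or more, whatever share of single replicates reaches that level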
Large screens that a line does not name were inactive.

Cc1ccccc1CN1CCN(C(=O)[C@H]2O[C@@H](n3cnc4c(N)ncnc43)[C@H](O)[C@@H]2O)CC1	none (no result: LMP1 NFkB inh, TRPM1 prom inh)
CC1=NNC(=O)/C1=C\c1cn(-c2ccccc2)nc1-c1ccccc1	HIF-2a inh 95.4, Peg3 prom inh 104.4, CF NFkB inh 93.5, TRPM1 prom inh 94.5
CCN(CC)C(=O)C1CCCN(c2ccccc2[N+](=O)[O-])C1 (stereo not drawn)	none
Cc1cc(OCC(O)CNC(C)c2ccccc2)ccc1C(C)C (stereo not drawn)	Peg3 prom inh 106.8
CN(C)CCCN(C(=O)c1ccc(Br)s1)c1nc2cc3c(cc2s1)OCO3	Peg3 prom inh 59
COc1ccc(Cn2cc3c(-c4ccc(F)cc4)nnc-3c3cc(OC)c(OC)cc32)cc1	LMP1 NFkB inh 69.2, Peg3 prom inh 100.7, TRPM1 prom inh 83.3
COc1ccc(Nc2c3c(nc4ccccc24)CCCC3)cc1OC	none
O=C(Cn1ccc(=O)[nH]c1=O)Nc1ccc(O)c([N+](=O)[O-])c1	none
O=c1[nH]cc(CCCc2ccccc2)c(=O)[nH]1	none (no result: TRPM1 prom inh)
N=c1c(C(=O)NC2CCCC2)cc2c(=O)n3ccccc3nc2n1Cc1ccccc1	none
COCCNC(=S)N(CCc1c(C)[nH]c2ccc(OC)cc12)Cc1cccnc1	LMP1 NFkB inh 42
CC(=O)Nc1ccc(NC(=O)C(c2ccccc2)c2ccccc2)cc1	LMP1 NFkB inh 54.4
CCN(CC)C(=O)C1CCCN(c2ccc([N+](=O)[O-])cc2[N+](=O)[O-])C1 (stereo not drawn)	LMP1 NFkB inh 52.4
CCS(=O)(=O)c1ccc(N=Nc2ccc(O)c3ncccc23)c(OC)c1	TRPM1 prom inh 66
Cc1cc(C)c(OCCn2ccnc2)c(C)c1	LMP1 NFkB inh 73
COc1ccc2nc(NC(=O)c3ccccc3C(=O)O)sc2c1	none
NC(c1csc(Nc2cc(Oc3ccccc3)ncn2)n1)C1CCCCC1 (stereo not drawn)	Peg3 prom inh 99.2 (no result: LMP1 NFkB inh, TRPM1 prom inh)
CCCCCc1cc(=O)oc2c(C(CCN3CCCC(C)C3)c3cc(OC)c(OC)c(OC)c3)c(OC)cc(OC)c12 (stereo not drawn)	Peg3 prom inh 101.3, TRPM1 prom inh 72.7
CCOc1ccc(C2C(C#N)=C(N)N3C(=C2C#N)Sc2ccccc23)cc1 (stereo not drawn)	none
Cn1nc(C(F)(F)F)c(/C=N/OC(=O)c2ccccc2)c1Sc1ccc(Cl)cc1	none
CCc1cc(C(=O)O)c(NC(=O)C(c2ccccc2)c2ccccc2)s1	KKLEB cytotox -66.1
Cc1ccc(S(=O)(=O)N2CCC(=O)N([C@H](COCc3ccc(Cl)c(Cl)c3)Cc3ccccc3)CC2)cc1	none (no result: KKLEB cytotox, LMP1 NFkB inh, Peg3 prom inh, CF NFkB inh, TRPM1 prom inh)
CN(C)C(=O)CSc1ncnc2scc(-c3ccccc3)c12	none
CCCN(CCC)C(=O)CSc1nc2ccccc2c(=O)n1CC1COc2ccccc2O1 (stereo not drawn)	Peg3 prom inh 51.1
COc1ccc(CCNC(=O)c2cc([N+](=O)[O-])ccc2N2CCOCC2)cc1	none
CCC(C)Sc1cc(-c2nc3ccccn3c2NC2CCCCC2)ccc1OC (stereo not drawn)	Peg3 prom inh 95
COc1ccc(C(=O)C(CN2CCOCC2)c2ccccc2)cc1F (stereo not drawn)	LMP1 NFkB inh 74, Peg3 prom inh 95
CNC[C@H]1OCCCC[C@H](C)Oc2ccc(NC(=O)CCCN(C)C)cc2C(=O)N([C@H](C)CO)C[C@@H]1C	none (no result: TRPM1 prom inh)
CCCCCCCCNS(=O)(=O)CCNC1CC1	none
O=C(c1cnc(N2CCN(c3ncccn3)CC2)c2ccccc12)N1CCN(c2ccccn2)CC1	none
O=C(Nc1ccc2nc3n(c(=O)c2c1)CCCC3)c1ccccc1F	none
COc1cc(/C=C2/SC(=Nc3ccc(O)cc3)NC2=O)ccc1O	CF NFkB inh 71
COc1ccc(C(C(=O)NCc2ccccc2)n2c(=O)c(-c3ccco3)nc3ccccc32)cc1 (stereo not drawn)	none (no result: KKLEB cytotox, LMP1 NFkB inh, Peg3 prom inh, CF NFkB inh, TRPM1 prom inh)
CCOC(=O)N1CCN(C(=O)c2ccc(Cn3c(=S)[nH]c4cc5c(cc4c3=O)OCO5)cc2)CC1	TRPM1 prom inh 62.7
CN1OC[C@@H]2CN(Cc3ccccc3)[C@H](c3ccc(-n4ccnc4)cc3)C[C@@H]21	none (no result: LMP1 NFkB inh, TRPM1 prom inh)
CC1(C)Cc2c(ccc3ccccc23)/C(=C/C(=O)N2CCCCC2)N1	LMP1 NFkB inh 58.4
Cc1cc(C)n(-c2ccc([N+](=O)[O-])cc2)n1	Peg3 prom inh 106.7
Clc1ccccc1OCCNc1nc(NCC2CC2)nc2ccsc12	none (no result: LMP1 NFkB inh, TRPM1 prom inh)
CCN1/C(=C/C=C/C=C/C=C/c2sc3ccccc3[n+]2CC)Sc2ccccc21	TRPM1 prom inh 94.8
Cc1ccc(C(=O)NC(=C(Cl)Cl)S(=O)(=O)c2ccc(C)cc2)cc1	none
CCc1nc2c(OCCC3CCCCC3)cccn2c1N(C)C(=O)c1ccc(OC)cc1	none (no result: LMP1 NFkB inh, TRPM1 prom inh)
CN1CCN(CCOc2ccc(Cc3ccccc3)cc2)CC1	LMP1 NFkB inh 47.9
COc1ccc(OC)c(N/C=C/C(=O)c2ccccc2)c1	KKLEB cytotox -88, HIF-2a inh 63, LMP1 NFkB inh 72, Peg3 prom inh 73
CC(C)(C)S(=O)N1Cc2cc(C(=O)O)nc(-c3cccc(-c4cc5ccccc5o4)c3)c2[C@H]1CCO (stereo partly drawn)	none (no result: LMP1 NFkB inh, TRPM1 prom inh)
Cc1cccc(NC(=O)c2ccc(C)c(S(=O)(=O)N3CCOCC3)c2)n1	none
CCOC(=O)N1CCN(C(=O)c2ccc(Cn3c(=S)[nH]c4cc(OCC)c(OCC)cc4c3=O)cc2)CC1	none
O=C(O)c1ccc(C(=O)Nc2ccc(F)cc2)cc1	TRPM1 prom inh 106
CCOC(=O)c1c(CN2CCNCC2)nc2ccc(Cl)cc2c1-c1ccccc1	Peg3 prom inh 106, TRPM1 prom inh 90
CCOc1cc(/C=N\Nc2ccc([N+](=O)[O-])cc2)ccc1OCC(=O)Nc1ccc(C)c(C)c1	none
COc1ccc(-c2nsc3c(N4CCN(S(=O)(=O)c5ccccc5F)CC4)ncnc23)cc1	none
CCOc1ccccc1N(CC)C(=O)c1cc2c(s1)-c1ccccc1S(=O)(=O)C2	none (no result: LMP1 NFkB inh, TRPM1 prom inh)
CC(C)c1onc(C(=O)N2CCN(C(c3ccccc3)c3ccccc3)CC2)c1[N+](=O)[O-]	CF NFkB inh 50
O=[N+]([O-])c1ccc2c(c1)C(N1CCN(CCO)CC1)Cc1ccc(F)cc1S2 (stereo not drawn)	none (no result: LMP1 NFkB inh, TRPM1 prom inh)
CCOc1ccc(NC(=O)NC2(C(=O)NCc3ccco3)CCCCC2)cc1	none
COc1ccc(C(=O)/C=C2\Sc3ccccc3N2C)cc1	none
CC(C)(C)OC(=O)NCc1ccc(NC(=O)c2nc[nH]c2C(=O)NCCN(CCNC(=O)c2[nH]cnc2C(=O)Nc2ccc(CNC(=O)OC(C)(C)C)cc2)CCNC(=O)c2[nH]cnc2C(=O)Nc2ccc(CNC(=O)OC(C)(C)C)cc2)cc1	none
CC(=O)c1ccc(-c2cccc(-c3nc4ccccn4c3NC3CCCCC3)c2)cc1	Peg3 prom inh 62
CCCCN(CC)CCCNC(=O)c1cc2c(=O)n(CC)c3ccccc3c2s1	Peg3 prom inh 89, TRPM1 prom inh 69
Cc1c(C#N)c(O)n(CCO)c(=O)c1N=Nc1ccc2c(c1)COC2=O	TRPM1 prom inh 61.8
COc1ccc(C(=O)/C=C/c2ccccc2F)c(OC(=O)c2ccc([N+](=O)[O-])cc2)c1	none
O=C(NOCc1ccccc1)c1ccccc1	none
CC1CC(C)(C)Nc2ccc(N=O)cc21 (stereo not drawn)	Peg3 prom inh 84, CF NFkB inh 71, TRPM1 prom inh 61
COc1ccc(Cl)cc1-c1cc(C(=O)Nc2ccc(C)c(NS(C)(=O)=O)c2)[nH]n1	Peg3 prom inh 69.4 (no result: LMP1 NFkB inh, TRPM1 prom inh)

Screening results deposited in PubChem by several laboratories.
